An excerpt weighted towards active compounds, which were near 5% of everything screened.
SENP8 block-1 – SENP8 (human) protease inhibition | Q96LD8 | recombinant SENP8, Nedd8 substrate fluorescence | inhibition, % at 20 µM | hit rate 0.64% among 360,000 | AID 602440; in the data active = inhibition mostly above about 40%, no sharp cut-off; inactive = mostly below about 27%
SENP7 block – inhibitors of human SENP7 protease | Q9BQF6 | recombinant SENP7, Z-RLRGG-aminoluciferin luminescence, 40 min | inhibition, % at 5 µM | hit rate 1.5% among 330,000;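 active = inhibition above about 50% at the single test dose, limit read from the data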;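 note: plate controls were DMSO with enzyme for no effect and no enzyme buffer wells for full effect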
Target sequence (Q9BQF6 706-1050 limits assumed): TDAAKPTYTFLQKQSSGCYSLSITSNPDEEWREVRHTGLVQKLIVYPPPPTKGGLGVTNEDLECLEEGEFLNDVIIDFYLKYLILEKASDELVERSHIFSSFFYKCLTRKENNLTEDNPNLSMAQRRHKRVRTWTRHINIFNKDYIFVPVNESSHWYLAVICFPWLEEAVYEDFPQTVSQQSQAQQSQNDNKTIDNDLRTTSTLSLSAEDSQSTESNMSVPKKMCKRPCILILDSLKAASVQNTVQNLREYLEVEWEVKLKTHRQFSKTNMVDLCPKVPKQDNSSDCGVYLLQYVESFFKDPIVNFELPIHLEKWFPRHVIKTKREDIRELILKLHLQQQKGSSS
SENP6 block – SENP6 protease inhibition. Q9GZR1. Recombinant SENP6 catalytic domain, aminoluciferin luminescence. inhibition, % at 10 µM. hit rate 1.8% among 330,000. AID 2599;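 active = inhibition above about 50% at the single tested dose, limit read from the data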;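 note: plate controls were DMSO wells with enzyme for no effect and DMSO wells lacking enzyme for full effect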
EBI2 block – EBI2 (human) antagonism | EBI2 beta-arrestin recruitment, luminescence, 7a,25-OHC stimulated | hit rate 0.81% among 360,000 | inhibition, % at 5 µM; in the data active = inhibition above about 38%;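 note: enzyme fragment complementation signal reports receptor beta-arrestin coupling in cells; 0% = agonist plus DMSO wells and 100% = wells without agonist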
AHR activator – human AHR activation; activation, % at 5 µM; hit rate 2.5% among 320,000; AID 2796; P35869; AHR-responsive luciferase reporter cells, luminescence; in the data active = activation above about 47%;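 note: 0% = vehicle wells and 100% = reference agonist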
SENP8 block-2 – blocks the human protease SENP8; AID 2540; hit rate 1.2% among 330,000; Q96LD8; inhibition, % at 10 µM; purified SENP8, Z-RLRGG-aminoluciferin cleavage, luminescence; in the data active = inhibition above about 50%
Numbers without * were called inactive; i = inactive; . = not tested or not shown.

SMILES	SENP8 block-1	SENP7 block	SENP6 block	EBI2 block	AHR activator	SENP8 block-2
O=C(Nc1ccc([N+](=O)[O-])cc1)c1cc(-c2ccccn2)nc2c(Cl)cccc12	24	-3	-4	-8	5	-9
c1ccc(Nc2ccccn2)cc1	8	5	2	-9	13	5
NC(=O)c1cc([N+](=O)[O-])ccc1NCCc1ccccc1	14	1	-13	13	.	1
Cc1ccc(-n2[nH]c(=O)c3cccnc32)cc1	16	-3	-10	-8	64*	-5
Cc1cc(Cl)nc(Cl)c1C(=O)NCc1ccc(Cl)cc1	11	-2	0	-5	1	5
Oc1ccc(/C=N/Nc2ccc(C(F)(F)F)cn2)c(O)c1	-63	-1	21	10	11	5
CNC(=O)c1cc2c(s1)-c1ccccc1CC2	-422	-7	-22	-9	75*	-12
CC1CN(c2oc(-c3cccs3)nc2C#N)CC(C)O1 (stereo unspecified)	-499	-4	-6	0	67*	-11
O=C(/C=C/c1ccc(Br)cc1)NCCCn1ccnc1	0	-15	-15	5	38	-7
O=C1c2ccccc2C(=O)C1(O)O	.	44	57*	.	4	62*
CC(Oc1ccccc1)C(=O)Nc1ccccc1O (stereo unspecified)	30	-7	-2	1	49*	-13
Cc1cc2cc(C)c(NCCNC(=O)c3cccc(F)c3)nc2cc1C	-106	0	6	2	56*	-1
COc1cc(/C=N/NC(=O)C(Cc2c[nH]c3ccccc23)NC(=O)OCC(C)C)cc([N+](=O)[O-])c1OCc1ccccc1 (stereo unspecified)	-9	2	-13	7	64*	-7
Cc1ccc(-n2c(=S)[nH]c3c(oc4ccccc43)c2=O)cc1C	-9	-9	-10	-1	14	-10
Oc1ccc(/C=N/n2cc(-c3ccccc3)[nH]c2=S)cc1	-34	-7	4	4	64*	-12
COc1ccc(C(=O)Nc2cc(OC)c(Cl)cc2Cl)cc1	-12	3	0	6	50*	2
CC(C)CC(=O)N1CCN(C(=O)c2ccc(F)cc2)CC1	6	8	0	4	-1	-10
Cc1cc(N)ccc1-n1c(C)ccc1C	-75	7	-2	-15	110*	6
COc1ccc(/C(C)=N/Nc2cccc(C(=O)O)c2)cc1OC	-25	9	24	-4	1	1
Cc1nc(C)c(-c2csc(Nc3ccc(Cl)cn3)n2)s1	-120	.	.	9	.	.
c1ccc2c(c1)-c1cccc3c1c-2cc1ccccc13	.	4	-4	.	102*	-1
Cc1nn(-c2ccccc2)c(N)c1N=Nc1ccc2ccccc2c1	9	0	-12	28	155*	-7
CCOC(=O)Cc1c(C)nc2cc(-c3ccc(Cl)cc3)[nH]n2c1=O	-56	2	-8	-6	58*	1
Cc1occc1C(=O)N/N=C/c1ccc(OCc2ccccc2)cc1	16	90*	90*	-6	4	80*
O=C(CON=C1c2ccccc2-c2ccccc21)NC12CC3CC(CC(C3)C1)C2	-2	12	3	11	0	6
C/C(=N\OCC(=O)Nn1c(=O)[nH]c2ccccc2c1=O)c1ccccc1	-2	2	3	4	-1	7
S=C(NCc1ccncc1)Nc1ccc(Cl)cc1Cl	28	4	13	-3	13	4
COc1c(C)cc(C(=O)C2CCCN(C(=O)/C=C/c3ccccn3)C2)cc1C (stereo unspecified)	21	-14	-5	-1	-2	-8
CCC(C)[C@@H](N)C(=O)N/N=C/c1cccc2nccnc12 (stereo partly specified)	.	-2	9	.	70*	1
O=C1N(Cc2cccc(Cl)c2)C[C@@H]2C[C@@H](c3ccc4nonc4c3)N3CCC[C@@]123	-15	0	-37	13	1	-2

Assay outcomes (PubChem)
